This passage reports composite z-score and z-score results from PubChem BioAssay.

For assay [1], the system named is Wnt5a (protein binding on small-molecule microarray). The assay can be described thus: Wnt5a binders on small-molecule microarray, primary screen, biophysical, 635/667 nm fluorescence (AID 1142).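 Further: fluorescence read at 667 nm with signal to noise per printed feature.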 Particulars: 635 nm fluorescence, higher = more signal.
The nature of assay [2]: cell viability in Huh7 cells, primary screen, cytotoxicity control for HCV replication inhibitor project, CellTiter-Glo luminescence, basal, 48 h (AID 1143).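 Further: Huh7 hepatoma cells carrying a hepatitis C replication reporter with no stimulus; test concentration not given here.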 Particulars: Huh7 HCV replicon, higher = more signal, called active from +8 up or from −8 down.
Assay [3] can be described thus: P. aeruginosa biofilm formation inhibitors, primary screen, PAO1 strain, BacTiter-Glo luminescence, LB-PBS (AID 1144). Particulars: 12 h, higher = more signal.
Assay [4] is described as follows: CREB reporter modulators without forskolin, primary screen, cell-based, PC12, CRE-LacZ reporter, unstimulated (AID 1145). The following applies: no forskolin, luminescence, 4.5 h, higher = more signal, called active from +8 up or from −8 down.
A short description of assay [5]: CREB reporter modulators under forskolin, primary screen, cell-based, PC12, CRE-LacZ reporter, forskolin-stimulated (AID 1146).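 Further: PC12 cells with 6xCRE LacZ reporter stimulated by forskolin 10 µM; beta-galactosidase reporter signal reflecting CREB driven transcription.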 Particulars: luminescence, 4.5 h, higher = more signal, called active from +8 up or from −8 down.
The target in assay [6] is Streptavidin (Streptomyces avidinii) (UniProt P22629). The assay can be described thus: streptavidin binders on small-molecule microarray, primary screen, artefact control for SMM compound annotation, biophysical, 635/667 nm fluorescence (AID 1147).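 Further: signal reflects streptavidin binding to arrayed compounds as a control protein.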 The following applies: streptavidin binding, higher = more signal.
Streptavidin (Streptomyces avidinii), sequence (P22629 whole entry, looked up): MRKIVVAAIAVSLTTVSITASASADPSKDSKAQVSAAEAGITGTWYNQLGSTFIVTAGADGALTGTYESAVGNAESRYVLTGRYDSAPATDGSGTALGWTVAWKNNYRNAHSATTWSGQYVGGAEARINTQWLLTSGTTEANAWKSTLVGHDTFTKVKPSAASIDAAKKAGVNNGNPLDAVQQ
A short description of assay [7]: small-molecule binders of probe aInhba, primary screen, biochemical, small-molecule microarray, 635/667 nm fluorescence (AID 1148).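 Further: score merges 667nm spot fluorescence with signal-to-noise for antibody binding to printed compounds.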 Particulars: higher = more signal.
Assay [8] deals with Torsin-1A (Homo sapiens) (UniProt O14656). Nature of the assay: torsin A binders from cell lysate, primary screen, small-molecule microarray, wild-type, 635/667 nm (AID 1149). Particulars: COS7 hTOR1A-WT lysate, 635 nm fluorescence, higher = more signal.
Torsin-1A (Homo sapiens), sequence (O14656 whole entry, looked up): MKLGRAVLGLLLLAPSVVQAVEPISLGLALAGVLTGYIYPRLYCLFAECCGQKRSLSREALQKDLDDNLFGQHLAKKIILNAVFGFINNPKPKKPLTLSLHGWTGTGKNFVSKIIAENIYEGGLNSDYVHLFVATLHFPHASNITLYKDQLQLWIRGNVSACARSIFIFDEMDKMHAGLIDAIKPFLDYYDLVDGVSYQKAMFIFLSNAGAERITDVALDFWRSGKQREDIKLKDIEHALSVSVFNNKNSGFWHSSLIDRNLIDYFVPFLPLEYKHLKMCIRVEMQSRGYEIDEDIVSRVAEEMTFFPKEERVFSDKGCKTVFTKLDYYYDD
Assay [9] shares this target. Nature of the assay: small-molecule binders of mutant TOR1A in lysate, primary screen, cell lysate, small-molecule microarray, COS7 lysate, 635/667 nm fluorescence (AID 1150).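 Further: score pools 667 nm emission and signal to noise measuring lysate protein binding.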 The following applies: COS7 hTOR1A mutant lysate, 635 nm fluorescence, higher = more signal.
Assay [10] relates to Sonic hedgehog protein (Shh). Nature of the assay: small-molecule binders of Shh protein, primary screen, biochemical, small-molecule microarray, 635/667 nm fluorescence (AID 1151).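 Further: Shh protein binding to compounds spotted on small-molecule microarray slides; score combines spot fluorescence intensity with signal-to-noise across triplicate slides.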 Particulars: small-molecule microarray binding, 635 nm fluorescence; higher = more signal.
Assay [11] is described as follows: E. coli DRC41 culture turbidity changes, primary screen, E. coli filamentation inducer project, strain DRC41, OD650, 48 h (AID 1152).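 Further: E. coli MC1000 strain DRC41 lacking acrAB efflux pump and sulA.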 The following applies: E. coli DRC41 (acrAB sulA), higher = more signal, called active from +8 up or from −8 down.
Assay [12] can be described thus: small-molecule binders of probe aLefty1, primary screen, biochemical, small-molecule microarray, 635/667 nm fluorescence (AID 1153).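 Further: score merges spot fluorescence with signal-to-noise ratio from the scanned slide images.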 Particulars: higher = more signal.
Assay [13] is described as follows: PSAC antagonists in infected red cells, primary screen, cell-based, P. falciparum Indochina, OD700, 1 h (AID 1154). Particulars: P. falciparum Indochina infected RBC osmotic lysis, higher = more signal, called active from +8 up or from −8 down.
A short description of assay [14]: PSAC antagonists in infected red cells, primary screen, cell-based, P. falciparum Indochina, OD700, 2 h (AID 1155).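 Further: lysis reports solute entry through the parasite surface anion channel PSAC; channel blockers reduce lysis of infected cells.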 Particulars: P. falciparum Indochina infected erythrocytes, osmotic lysis OD700; higher = more signal, called active from +8 up or from −8 down.
Assay [15] in a line: osmotic lysis modulators in infected erythrocytes, primary screen, PSAC antagonist project, cell-based, P. falciparum Indochina, OD700, 3 h (AID 1156). Particulars: higher = more signal, called active from +8 up or from −8 down.
A short description of assay [16]: PSAC antagonists in infected red cells, primary screen, cell-based, P. falciparum Indochina, OD700, 18 h (AID 1157). The following applies: P. falciparum Indochina infected erythrocytes, osmotic lysis OD700, 18 h; higher = more signal, called active from +8 up or from −8 down.
A short description of assay [17]: modulators of S6 phosphorylation in cells, primary screen, cell-based, A549, cytoblot, luminescence, serum-stimulated (AID 1158).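 Further: serum-stimulated A549 lung adenocarcinoma cells; signal is phosphorylated S6 detected by cytoblot immunostaining with HRP secondary.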 The following applies: A549 phospho-S6 cytoblot, 5 h, higher = more signal.
Assay [18] deals with NADPH oxidase 2 (Homo sapiens) (UniProt P04839). Nature of the assay: NOX2-dependent H2O2 signal modulators, primary screen, NOX inhibitor project, cell-based, HEK293-NOX2, PMA-stimulated, Amplex Red fluorescence (AID 1159). Further: test concentration not given here. The following applies: 45 min, higher = more signal, called active from +8 up or from −8 down.
NADPH oxidase 2 (Homo sapiens), sequence (P04839 whole entry, looked up): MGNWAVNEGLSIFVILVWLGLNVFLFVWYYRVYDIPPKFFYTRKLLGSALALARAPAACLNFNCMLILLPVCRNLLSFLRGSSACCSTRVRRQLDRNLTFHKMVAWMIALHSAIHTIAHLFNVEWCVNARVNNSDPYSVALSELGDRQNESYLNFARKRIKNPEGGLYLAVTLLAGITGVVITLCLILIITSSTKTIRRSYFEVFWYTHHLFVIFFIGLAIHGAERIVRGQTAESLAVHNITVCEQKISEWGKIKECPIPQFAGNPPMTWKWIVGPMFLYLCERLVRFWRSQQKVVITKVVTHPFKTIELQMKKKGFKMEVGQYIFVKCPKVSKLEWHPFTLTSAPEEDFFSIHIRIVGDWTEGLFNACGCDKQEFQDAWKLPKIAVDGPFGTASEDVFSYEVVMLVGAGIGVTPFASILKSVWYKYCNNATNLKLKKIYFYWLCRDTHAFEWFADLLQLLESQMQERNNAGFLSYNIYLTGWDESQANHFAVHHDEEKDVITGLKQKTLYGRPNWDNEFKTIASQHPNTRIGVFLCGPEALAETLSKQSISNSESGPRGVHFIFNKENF
The target in assay [19] is NADPH oxidase 4 (Homo sapiens) (UniProt Q9NPH5). Nature of the assay: NOX4-dependent H2O2 signal modulators, primary screen, NOX inhibitor project, cell-based, HEK293-NOX4, tetracycline-induced, Amplex Red fluorescence (AID 1160). Particulars: 45 min, higher = more signal, called active from +8 up or from −8 down.
NADPH oxidase 4 (Homo sapiens), sequence (Q9NPH5 whole entry, looked up): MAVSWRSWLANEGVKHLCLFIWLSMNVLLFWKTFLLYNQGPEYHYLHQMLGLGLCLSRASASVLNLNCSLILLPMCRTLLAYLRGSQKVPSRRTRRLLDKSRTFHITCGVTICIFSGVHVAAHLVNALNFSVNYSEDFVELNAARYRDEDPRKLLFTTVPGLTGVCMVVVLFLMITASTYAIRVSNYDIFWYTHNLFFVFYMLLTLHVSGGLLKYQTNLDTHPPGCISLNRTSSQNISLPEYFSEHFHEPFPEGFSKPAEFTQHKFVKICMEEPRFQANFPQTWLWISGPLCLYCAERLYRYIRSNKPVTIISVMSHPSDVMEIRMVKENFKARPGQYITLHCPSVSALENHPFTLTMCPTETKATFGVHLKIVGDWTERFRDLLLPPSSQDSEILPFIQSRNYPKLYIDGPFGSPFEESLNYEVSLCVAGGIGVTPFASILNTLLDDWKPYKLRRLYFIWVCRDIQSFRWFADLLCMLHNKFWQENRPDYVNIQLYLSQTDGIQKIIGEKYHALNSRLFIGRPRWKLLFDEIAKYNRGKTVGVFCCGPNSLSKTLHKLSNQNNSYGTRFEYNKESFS
Assay [20] concerns the target NADPH oxidase 5 (Homo sapiens) (UniProt Q96PH1). Nature of the assay: NOX5-dependent H2O2 signal modulators, primary screen, NOX inhibitor project, cell-based, HEK293-NOX5, Amplex Red fluorescence (AID 1161). The following applies: HEK293-NOX5, ionomycin, 45 min, higher = more signal.

Calls of active or inactive are those of the source. Unless noted, how the calls were made is not given here.

NADPH oxidase 5 (Homo sapiens), sequence (Q96PH1 whole entry, looked up): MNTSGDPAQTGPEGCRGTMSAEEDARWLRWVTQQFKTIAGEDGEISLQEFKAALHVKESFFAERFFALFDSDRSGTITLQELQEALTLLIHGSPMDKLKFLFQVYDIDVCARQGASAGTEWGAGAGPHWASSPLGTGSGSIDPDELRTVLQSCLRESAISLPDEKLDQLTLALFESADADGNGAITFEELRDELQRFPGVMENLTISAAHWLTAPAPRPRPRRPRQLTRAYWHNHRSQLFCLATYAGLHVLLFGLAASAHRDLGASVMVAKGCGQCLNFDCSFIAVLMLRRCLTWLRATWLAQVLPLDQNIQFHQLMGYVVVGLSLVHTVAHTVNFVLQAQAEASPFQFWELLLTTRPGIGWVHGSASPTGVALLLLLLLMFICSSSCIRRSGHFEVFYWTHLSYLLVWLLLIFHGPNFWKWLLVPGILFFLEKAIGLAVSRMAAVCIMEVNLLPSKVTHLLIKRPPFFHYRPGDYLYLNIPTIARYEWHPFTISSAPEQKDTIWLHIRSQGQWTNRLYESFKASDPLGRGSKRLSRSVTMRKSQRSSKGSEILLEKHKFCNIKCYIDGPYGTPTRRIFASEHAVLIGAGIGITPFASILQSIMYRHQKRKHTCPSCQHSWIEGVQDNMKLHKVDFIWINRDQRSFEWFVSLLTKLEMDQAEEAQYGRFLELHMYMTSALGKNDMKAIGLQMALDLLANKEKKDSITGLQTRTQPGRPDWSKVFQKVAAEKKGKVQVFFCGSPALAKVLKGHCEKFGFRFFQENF

With `C=CC[C@]1(C(=O)NCCN2CCOCC2)N=C(c2ccc(OCCCO)cc2)O[C@H]1c1ccccc1`, the composite z-score amounted to 0.891 in [1]; 0.416 in assay [6]; 0.119 in assay [7]; 2.03 in the assay with Torsin-1A (Homo sapiens) [8]; 1.44 with Torsin-1A (Homo sapiens) [9]; 0.638 in [10]. In [12], this compound registered a composite z-score of 0.296. In addition, the z-score in assay [2] is -0.541 (inactive); in [3], 0.154 (inactive); in assay [4] it was 2.55 (inactive); in assay [5], -0.0077 (inactive); in [11], -0.151 (inactive); in assay [13], 4.72 (inactive). The z-score is 0.644 (inactive) in assay [14]; 0.168 (inactive) in assay [15]; 0.275 (inactive) in [16]; -0.45 in [17]; 0.0905 (inactive) in assay [18]; -0.0559 (inactive) in assay [19]. In addition, the z-score in assay [20] was 0.115.

For `CC(C)N1C(=O)[C@@]2(Cc3ccccc31)c1ccccc1C(=O)N(Cc1ccccc1)[C@H]2c1ccc(CO)cc1`, the composite z-score in assay [1] was 0.164; in assay [6] it was -0.439; in assay [7], -0.119; in the assay with Torsin-1A (Homo sapiens) [8] it was 0.291; with Torsin-1A (Homo sapiens) [9], -0.182; in assay [10], 0.462. In addition, in assay [12], the composite z-score was -0.211. For the same compound, the z-score was 0.629 (inactive) in [2]; 0.0609 (inactive) in assay [3]; -0.114 (inactive) in assay [4]; 0.467 (inactive) in assay [5]; 0.882 (inactive) in assay [11]; 0.117 (inactive) in assay [13]. Besides, the z-score was 0.945 (inactive) in [14]; 0.146 (inactive) in [15]; 0.328 (inactive) in assay [16]; -0.274 in assay [17]; -1.11 (inactive) in assay [18]; -0.462 (inactive) in [19]. Also, the z-score in [20] is -0.601.

On to `O=C(NC1CC1)[C@@H]1c2ccccc2C(=O)N(C2CCCCC2)[C@H]1c1ccc(CO)cc1`, for which the composite z-score is 0.0033 in assay [1]; -0.104 in assay [6]; -0.221 in assay [7]; -0.164 with Torsin-1A (Homo sapiens) [8]; 0.324 with Torsin-1A (Homo sapiens) [9]; -0.118 in assay [10]. In addition, the composite z-score in assay [12] was -0.28. For the same compound, the z-score in [2] is -1.49 (inactive); in assay [3], 0.446 (inactive); in assay [4], -0.0259 (inactive); in assay [5], -0.592 (inactive); in assay [11], 0.1 (inactive); in [13] it was 1.4 (inactive). Moreover, the z-score in [14] is 0.295 (inactive); in assay [15], 0.973 (inactive); in assay [16], 0.0604 (inactive); in assay [17], -0.0513; in [18], 0.382 (inactive); in [19], 0.589 (inactive). The compound further came in with a z-score in [20] of 0.536.

`C#CCN(C(=O)OC(C)(C)C)[C@H](CO)c1ccccc1`: the composite z-score in [1] was -0.1; in assay [6] it was -0.314; in [7] it was -0.128; with Torsin-1A (Homo sapiens) [8], 0.435; in the assay with Torsin-1A (Homo sapiens) [9], 0.411; in [10], 0.0466. Moreover, the composite z-score in [12] is -0.0536. Further, the z-score was -1.66 (inactive) in [2]; -0.141 (inactive) in assay [3]; 0.0329 (inactive) in assay [4]; -0.653 (inactive) in assay [5]; -1.15 (inactive) in [11]; 1.57 (inactive) in [13]. Further, the z-score in assay [14] is -0.0352 (inactive); in assay [15], -0.195 (inactive); in [16], 0.133 (inactive); in assay [17], 0.137; in assay [18] it was 0.441 (inactive); in assay [19], 0.469 (inactive). This compound had a z-score in assay [20] of 0.745.
